# 14-3-3 Bad inh – disrupts binding of bovine 14-3-3 zeta to phospho-Bad peptide; P63103; TR-FRET 14-3-3zeta/Dy647-pBad peptide displacement, 1 h; 220,000 tested, 0.71% active; inhibition, % at 21.7 µM;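 active = inhibition above about 70%, limit read from the data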;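 also: 0% = full 14-3-3 plus peptide FRET controls and 100% = background without 14-3-3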
# Target sequence (P63103 whole entry, looked up): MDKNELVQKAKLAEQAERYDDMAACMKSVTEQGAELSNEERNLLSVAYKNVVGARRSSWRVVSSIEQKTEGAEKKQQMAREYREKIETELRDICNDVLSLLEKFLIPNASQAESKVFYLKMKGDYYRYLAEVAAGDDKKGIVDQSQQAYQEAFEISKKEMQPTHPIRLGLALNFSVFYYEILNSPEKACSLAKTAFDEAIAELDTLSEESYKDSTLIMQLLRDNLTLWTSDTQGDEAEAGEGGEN
# MCL1-BIM inh – MCL1-BIM-BH3 interaction inhibition (human) | Q07820 | GST-MCL1 / FITC-Bim-BH3 fluorescence polarization | inhibition, % at 10.9 µM | 320,000 tested, 0.68% active | AID 2057;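 active = inhibition above the mean inhibition of all tested compounds plus 3 SD, set per campaign, cut at about 40% in these data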;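 also: 0% = DMSO wells and 100% = unlabeled Bim-BH3 peptide control; higher means more loss of mP so more displacement of Bim peptide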
# Target sequence (Q07820 whole entry, looked up): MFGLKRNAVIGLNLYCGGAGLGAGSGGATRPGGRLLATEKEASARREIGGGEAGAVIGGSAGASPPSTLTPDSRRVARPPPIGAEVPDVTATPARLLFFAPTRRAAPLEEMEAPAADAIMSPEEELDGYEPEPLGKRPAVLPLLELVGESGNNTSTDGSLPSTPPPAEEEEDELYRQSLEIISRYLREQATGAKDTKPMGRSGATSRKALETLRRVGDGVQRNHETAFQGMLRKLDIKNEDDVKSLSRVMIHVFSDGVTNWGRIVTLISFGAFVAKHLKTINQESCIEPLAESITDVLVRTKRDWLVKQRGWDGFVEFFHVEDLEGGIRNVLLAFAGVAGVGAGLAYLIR
# Mcl1-Bid inh – Mcl-1/Bid interaction inhibition; Q07820; TR-FRET Mcl-1/Bid-Dy647 peptide binding, 1536-well; inhibition, % at 21.7 µM; 220,000 tested, 0.97% active; AID 1021;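 active = compounds that cut the binding signal by more than half at the single screening dose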;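 also: His-tagged Mcl-1 with europium anti-His antibody binding Bid BH3 peptide; 0% = Mcl-1 plus peptide wells and 100% = peptide-only wells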
# Mcl1-Noxa inh – disrupts binding of human Mcl-1 to Noxa peptide. Q07820. TR-FRET Mcl-1/Noxa peptide binding, 2 h. inhibition, % at 21.7 µM. 220,000 tested, 1.5% active. AID 1022;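 active = compounds that cut the protein-peptide binding signal by more than 50% relative to plate controls in a single-dose test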;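 also: His-tagged Mcl-1 with rhodamine Noxa BH3 peptide and terbium anti-His antibody; 0% = Mcl-1 plus Noxa peptide wells and 100% = peptide-only wells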
# Bim-Mcl-1 – human Bim-Mcl-1 interaction inhibition; AID 1009; Q07820; inhibition, % at 10 µM; Bead-based flow cytometry, Bim peptide-Mcl-1 binding; 190,000 tested, 0.1% active; in the data active = inhibition above about 40%;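 also: 0% = no compound tracer wells and 100% = peptide blocker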
# Active calls of the source: *; . = no result given; + = active, no number; ! = a repeat was not active; [ ] = remark or other dose. The list is not random: actives were taken first. Their share in the collection is about 2.5%.
SMILES,14-3-3 Bad inh,MCL1-BIM inh,Mcl1-Bid inh,Mcl1-Noxa inh,Bim-Mcl-1
O=C(O)c1cc(C(=O)O)cc(-c2ccc(/C=c3/sc4nc5ccccc5n4c3=O)o2)c1,51,.,-32,54*,1
Cc1cc2ccccc2n1CCNC(=O)c1ccc(Br)o1,9,48*,-14,5,2
O=C1COc2ccc(C(=O)COC(=O)/C=C/c3cccc(F)c3)cc2N1,8,-2,3,8,.
C/C=C/c1ccc(OCCCn2cncn2)c(OC)c1,74*,-1,27,15,-2
CC(C)(C)C(=O)Nc1ccc(N2CCCC2)cc1,-3,11,-55,56*,-1
c1ccc(C2=Nc3c(ccc4ccccc34)C(c3ccncc3)=NN2)cc1,-11,4,-20,-5,-2
COc1ccc(NC(=O)c2ccccc2NC(=O)COc2ccccc2)cc1,37,1,53*,-70,4
Cc1ccccc1C(=O)Nc1ccc2c(c1)OCO2,-10,0,7,-1,0
O=C(COC(=O)CCc1ccccc1)NCc1ccccc1,.,-6,.,.,.
COc1ccc(/C=C2\SC(N)=NC2=O)cc1Br,.,23,.,.,.
CCN1CCN(CCC(=O)Nc2cc(C)ccc2C)CC1,.,1,.,.,.
Cc1ccc(C(=O)NNC(=O)CSc2nnc3c(n2)[nH]c2ccc(F)cc23)cc1,36,11,80*,53*,8
O=C(N/N=C(\CC(=O)c1cccs1)C(F)(F)F)c1ccncc1,31,3,66*,40,.
COc1cc2c(cc1/C=C/C(=O)O)OC(C)C2 (configuration not stated),16,1,-11,-1,0
CSCc1nc2sc(C(=O)Nc3nc(C)cs3)c(C)c2c(=O)[nH]1,-12,-2,-23,79*,0
Cc1ccc(S(=O)(=O)N2[C@@H](c3ccc(Cl)cc3)C(C(=O)O)=CC[C@H]2c2cccc(C)c2)cc1,.,2,.,.,.
Cc1ccc(C(=O)NC(=S)Nc2ccc(-c3ccc(CO)o3)cc2)cc1,-11,17,13,26,-1
O=C(O)c1cccc(N2C(=O)/C(=C/c3ccc([N+](=O)[O-])cc3)C=C2c2ccccc2)c1,22,-22,-3,53*,-5
Cc1cccn2c(=O)c3cc(C(N)=S)c(=N)n(CCCN4CCOCC4)c3nc12,-18,34,58*,40,0
CCCn1nc([N+](=O)[O-])c(C(C#N)c2nc3ccccc3o2)c(Cl)c1=O (configuration not stated),15,27,31,60*,1
O=[N+]([O-])c1ccc(O)c2cccnc12,-20,48*,-38,25,-1
Cc1cccc2c3nc4ccccc4nc3n(CCCN3C(=O)c4ccccc4C3=O)c12,1,.,73*,14,3
Brc1ccc(C2=CC(c3cccs3)n3ncnc3N2)cc1 (configuration not stated),-2,+,-46,-18,-5
Cc1cccc(C)c1OCc1cc(C(=O)N(Cc2c(C)nn(C)c2C)C2CC2)no1,.,0,.,.,.
CCOC(=O)CCC(=O)NCc1ccc2c(c1)cc(C)n2C,-12,44*,-32,6,2
SMILES,14-3-3 Bad inh,MCL1-BIM inh,Mcl1-Bid inh,Mcl1-Noxa inh,Bim-Mcl-1
CC1CCCCC1NC(=O)c1ccc2c(c1)[nH]c(=O)n2C1CCCC1 (configuration not stated),-2,3,8,82*,-4
Cc1cccc(C)c1-n1cccc1/C=C1\SC(=S)N(c2cccc(C(=O)O)c2)C1=O,45,1,52*,51*,16
Cc1sc(NC(=O)CSc2nnc(-c3ccc(F)cc3)o2)c(C#N)c1C,26,2,59*,12,0
Oc1cccc(Nc2nc(NCC3CCCO3)c3ccccc3n2)c1 (configuration not stated),63,5,9,58*,0
Cc1ccc(/C=C/C(=O)Nc2nnc(C)s2)o1,-4,6,-35,13,-10
Cc1ccc(CC(SCc2ccccc2)C(=O)O)cc1C (configuration not stated),.,2,.,.,.
N#Cc1nc(COc2ccc(Cl)cc2)oc1NCc1ccc2c(c1)OCO2,6,-1,-16,-5,0
Cc1ccc(S(=O)(=O)N2CCC(=O)N(C(COCc3ccc(C(F)(F)F)cc3)Cc3ccccc3)CC2)cc1 (configuration not stated),82*,7,-3,-5,0
COC(=O)CCC(=O)OC1(C)C(=O)C2=CN(CCc3ccccn3)C(c3ccc(OC)cc3)=CC2=C(Br)C1=O (configuration not stated),.,40*,.,.,.
Cc1ccc(S(=O)(=O)N2CCOCC(=O)NCCOCCNC(=O)COCC2)cc1,9,.,-13,-7,-3
O=C(Nc1ccc(F)cc1)N(CCCN1CCOCC1)Cc1cc2cc3c(cc2[nH]c1=O)OCO3,14,9,-22,-6,-3
O=C(N/N=C/c1cccnc1)c1cccc(NC(=O)c2ccccc2Cl)c1,.,1,.,.,.
CCCCCCc1c(C)c2ccc(OCC(=O)N3CCC[C@H]3C(=O)O)c(C)c2oc1=O,.,14,.,.,.
O=c1c2ccccc2nc(COc2ccccc2)n1/N=C/c1cn[nH]c1-c1ccccc1,37,3,56*,-14,-5
O=C(Nc1ccc2oc(=O)ccc2c1)c1cc2ccccc2o1,10,1,14,-5,-12
CC(C)N=c1scc(-c2ccco2)n1/N=C/c1ccc(O)c(O)c1,-2,27,-8,35,0
O=C(Cn1nnc(-c2ccccc2NC(=O)c2cccs2)n1)Nc1ccccc1,4,-7,87*,6,-4
CCN(CC)S(=O)(=O)c1cccc(-c2n[nH]c(=S)n2C)c1,-4,-12,-15,33,0
CN(C(=O)CSc1nnc(-c2cccc(F)c2)n1N)C1CCS(=O)(=O)C1 (configuration not stated),4,3,-2,10,-1
COC(=O)CCC(=O)OC1(C)C(=O)C2=CN(C(CO)CO)C(c3ccc(OC)cc3)=CC2=C(Br)C1=O (configuration not stated),-8,40*,-58,19,.
CCOC(=O)N1CCC(N2CCN(S(=O)(=O)c3ccc4ccccc4c3)CC2)CC1,70*,4,27,8,0
CCOC(=O)c1[nH]c2c(c1C)C(=O)CC(c1ccco1)C2 (configuration not stated),0,5,41,79*,0
NNc1nc2c(-c3ccc(F)cc3)nnn2c2ccccc12,17,8,-23,69*,6
COc1cc(NC(=O)CSc2nccc(C)n2)c(C)cc1[N+](=O)[O-],-28,5,-32,57*,-2
O=[n+]1c2c(n([O-])c3c1CCC3)CCCC2,1,7,1,8,-3
COc1ccc(NC2CCN(C3CC(=O)N(c4ccc(F)c(Cl)c4)C3=O)CC2)cc1 (configuration not stated),2,4,-38,56*,-3
O=C(NCc1ccccc1)C1COc2ccccc2O1 (configuration not stated),-2,-2,-5,1,0
CCOc1cc(/C=N/NC(=O)Nc2ccccc2)ccc1O,-1,3,-56,25,5

# Source: PubChem BioAssay
